The whole screen tested about 52,000 compounds, of which about 1,700 (3.3%) were called active. Rule as the data show it: active = survival mostly below about 52% (no sharp cut-off); inactive = mostly above about 56%. For the sample, actives were picked, then their nearest neighbours and some compounds at random.

For this experiment, the system named is Wild type. The experiment is described as follows: S. aureus survival, RN4220 and DeltatarO strains – OD600, teichoic acid synthesis inhibitors, primary screen (AID 463173). The settings on record: S. aureus RN4220 wild type/DeltatarO growth, OD600, 18 h, stronger effect = lower value, screened at 18.75 µg/mL (by protocol).
With `CC(C)Cn1c(=O)c2ccccc2n2c(CCC(=O)N3CCN(c4ccccc4)CC3)nnc12`, the survival was 127% (inactive).
`Cc1ccccc1Cn1cnc2ccccc21`: the survival is 116% (inactive).
Turning to `C=CCN(CC=C)C(=O)C1CCN(Cc2cc(Br)c(O)c(OC)c2)CC1`, the survival is 98% (inactive).
Turning to `COC(=O)c1sccc1S(=O)(=O)N(CC(=O)Nc1c(C)cccc1C)c1ccc(C)c(C)c1`, the survival was 78% (inactive).
The figure for `Cc1ccccc1C(=O)Nc1sc2c(c1C(=O)N1CCCCC1)CCC(C)C2` (stereo not drawn) is 36% (inactive); for `Cc1ccc(OCCn2c(CNc3cccc(C)c3)nc3ccccc32)cc1` it is -21% (active); for `O=C(CCc1ccccc1)Nc1nnc(CCN2CCCCC2)s1` it is 97% (inactive).
Consider `CC1(C)CC(=O)c2cc(C(=O)Nc3ccc(Br)cc3)c(=O)n(-c3ccc(Cl)cc3)c2C1`, for which the survival is 74% (inactive).
For `Cc1c(Cl)cccc1NS(=O)(=O)c1ccc2[nH]cc(C(=O)NC3CCCC3)c(=O)c2c1`, the survival is 11% (active).
As to `CSc1nnc2n(-c3cccc(C)c3)c(=O)c3c4c(sc3n12)CCCC4`, the survival was 79% (inactive).
`CCc1ccc(NC(=O)CC2C(=O)N(c3cccc(C)c3)C(=O)N2Cc2cccs2)cc1` (stereo not drawn): the survival was -3% (active).
On to `CCOC(=O)CCc1c(C)nc2cc(-c3cc(OC)cc(OC)c3)[nH]n2c1=O`, for which the survival is 74% (inactive).
With `CC(C)(C)c1ccc(S(=O)(=O)N2CCC(Oc3ccc(-n4cnnn4)cc3)CC2)cc1`, the survival is 81% (inactive).
With `Oc1cc2ccsc2c2ccccc12`, the survival was 18% (active).
In the case of `COc1ccc(C(=O)/C=C/c2cn(CC(O)CN(CC(C)C)CC(C)C)c3ccccc23)cc1OC` (stereo not drawn), the survival is 60% (inactive).
In the case of `Cc1nc2c(c(C)nn2-c2ccccc2)c(C)c1CCC(=O)Nc1ccccc1`, the survival is 87% (inactive).
In the case of `CCCc1ccc(OC(C)c2nc(-c3ccc(-n4cccc4)cc3)no2)cc1` (stereo not drawn), the survival is 56% (inactive).
For `Cc1cc(NC(=O)c2ccccc2Cl)ccc1NC(=O)c1ccccc1`, the survival is 85% (inactive).
Regarding `COc1ccc(NC(=O)NC(C)c2c(-n3cccc3)sc(C)c2C)cc1OC` (stereo not drawn), the survival is 76% (inactive).
Turning to `Cc1ccc(NC(=O)c2c(C)nc3sc(C(=O)Nc4ccc(F)cc4)c(N)c3c2-c2ccccc2Cl)c(C)c1`, the survival was 65% (inactive).
For the compound `CCC1CCc2nc3sc(C(=O)Nc4ccc(F)cc4F)c(N)c3cc2C1` (stereo not drawn), the survival was 92% (inactive).
As for `O=c1c2cc3c(cc2nc2sc(Nc4ccc(F)c(Cl)c4)nn12)OCO3`, the survival was 138% (inactive).
The result for `COc1cc(C2N=C(N)Nc3nc4ccccc4n32)ccc1OCCC(C)C` (stereo not drawn) reads 85% (inactive); that for `CC(=O)NC(C)c1nc2ccccc2n1Cc1ccccc1Cl` (stereo not drawn), 91% (inactive).
Turning to `COc1ccc(-c2nnc(SCC#N)o2)cc1`, the survival was 106% (inactive).
`Cc1ccc(Cl)cc1-n1c(=O)c2sc3ccccc3c2n(Cc2ccccc2)c1=O`: the survival is 77% (inactive).
The result for `Cc1ccc(NCc2nc3ccccc3n2CCOc2ccccc2C)cc1` reads -20% (active); that for `CC(C)c1ccc(NC(=O)Cn2c(=O)oc3cc(S(=O)(=O)N4CCCC4)ccc32)cc1`, 124% (inactive); that for `CCC(C)NC(=O)CSc1nc2n[nH]c(C)c2c(=N)n1-c1cc(Cl)ccc1C` (stereo not drawn), 72% (inactive).
`CC(C(=O)Nc1ccc(F)c(Cl)c1)N1Cc2ccccc2C1=O` (stereo not drawn): the survival was 0% (active).
For `CC(=O)Nc1c(C)nn(-c2ccccc2)c1N1CCC(C(=O)Nc2ccc(F)cc2Cl)CC1`, the survival is 60% (inactive).
For `Cc1ccc(C(Nc2ccccn2)c2ccc3cccnc3c2O)cc1` (stereo not drawn), the survival is 6% (active).
On to `O=c1cc(-c2ccccc2)nc(SCc2nc(-c3ccc(C(F)(F)F)cc3)no2)[nH]1`, for which the survival was 150% (inactive).
Turning to `CCc1ccc(CNC(=O)c2cc(=O)[nH]c3ccc(S(=O)(=O)N4CCCCC4)cc23)cc1`, the survival was 91% (inactive).
The figure for `COc1ccc(-n2c(SCC(=O)c3ccccc3)nc3c([nH]c4ccccc43)c2=O)cc1` is 88% (inactive).
The result for `CCOc1ccc(-c2nc(SCC(=O)NC3CCCC3)c(-c3ccccc3)[nH]2)cc1OC` reads 73% (inactive); that for `CCCCOc1ccc(Cn2c(=O)oc3ccccc32)cc1`, 113% (inactive); that for `CCOc1ccc(OCC)c(S(=O)(=O)N2CCC(C)CC2)c1`, 102% (inactive).
The figure for `CCc1ccc(C(=O)c2cn(Cc3ccccc3)c3cc(OC)c(OC)cc3c2=O)cc1` is 97% (inactive); for `O=C(CSc1c2c(nc3cc(Cl)ccc13)CCCC2)N1CCN(c2ccccc2F)CC1` it is 69% (inactive).
For `Cc1cccc(NC(=O)CSc2nc3c([nH]c4ccccc43)c(=O)n2-c2ccc(F)cc2)c1C`, the survival was 22% (inactive).
Consider `CCOC(=O)c1cnc2c(ccc3ccccc32)c1Nc1ccc(OCC)cc1`, for which the survival is -2% (active).
In the case of `CCCCCn1c(CCNC(=O)c2cccc(C)c2)nc2ccccc21`, the survival was 2% (active).
As to `CCCN(CCC)CCNC(=O)c1cc(-c2ccc(Br)s2)nc2ccccc12`, the survival is 80% (inactive).
For the compound `Cc1ccc2nc(-c3c[nH]c4ccccc34)c(Nc3ccc(F)cc3)n2c1`, the survival was 72% (inactive).
For the compound `COc1ccc(CNC(=O)Cn2ncc3c([nH]c4ccccc43)c2=O)cc1`, the survival was 63% (inactive).
In the case of `Cc1cn2c(=O)cc(COC(=O)c3cccc(NC(=O)c4ccc(C(C)(C)C)cc4)c3)nc2s1`, the survival is 101% (inactive).
For `Cc1ccc(Cn2c(C(=O)O)c(CNC3CCCC3)c3ccc(C)cc32)cc1`, the survival was 83% (inactive).
With `Cc1ccc(-c2noc(-c3ccc(N4CCN(C)CC4)c([N+](=O)[O-])c3)n2)cc1`, the survival is 85% (inactive).
As for `Cc1ccc(OCCn2c(COc3ccc(Cl)cc3)nc3ccccc32)cc1`, the survival is 74% (inactive).
On to `N#C/C(=C\c1ccc(-c2ccc(F)cc2F)o1)c1nc2ccccc2[nH]1`, for which the survival is 38% (inactive).
The figure for `COC(=O)c1ccc(NC(=O)Cc2coc3cc(C)ccc23)cc1` is 106% (inactive); for `CCCN1CCN(CCCNC(=O)c2ccc3c(c2)sc2nc(-c4ccc(OC)cc4)cn23)CC1` it is 81% (inactive).
Take `CC1CCN(c2nc(-c3ccc(Br)cc3)nc3ccccc23)CC1`: the survival is 105% (inactive).
For `O=C(NC1CC(=O)N(c2ccccc2)C1)c1ccc(S(=O)(=O)N2CCCCC2)cc1` (stereo not drawn), the survival was -1% (active).
In the case of `COc1cccc(C2C=C(c3ccc(C)cc3)Nc3c(C(=O)Nc4ccc(F)cc4)cnn32)c1OC` (stereo not drawn), the survival is -3% (active).
With `CCCCOC(=O)c1c(C)oc2ccc(NS(=O)(=O)c3ccc(F)cc3C)cc12`, the survival was 1% (active).
The result for `Cc1ccc(OCCCCn2nnc3sc4c(c3c2=O)CCC(C)C4)cc1` (stereo not drawn) reads 94% (inactive).
As to `COc1cccc(Nc2sc(C(=O)c3ccc(F)cc3)c(N)c2C(=O)NCc2ccc(C)cc2)c1`, the survival was 63% (inactive).
As to `Cc1nn(C)c2c1c(-c1ccccc1)cc(=O)n2CC(=O)NC(C)C`, the survival is 70% (inactive).
On to `CCc1ccc(Nc2ncnc3sc4c(c23)CCCC4)cc1`, for which the survival is 68% (inactive).
For the compound `CCCN(C(=O)COc1cc(=O)n(CC)c2ccccc12)c1ccc(C(C)C)cc1`, the survival is -7% (active).
Regarding `Nc1ccc(N2CCN(c3ncc(C(F)(F)F)cc3Cl)CC2)c(C(F)(F)F)c1`, the survival was -14% (active).
The figure for `O=C(Nc1nc2nc(-c3ccccc3)cc(=O)n2[nH]1)c1ccc(Cl)cc1` is 88% (inactive); for `CCOc1ccc(NC(=O)CC2C(=O)N(c3ccccc3)C(=O)N2C2CCCCC2)cc1` (stereo not drawn) it is 69% (inactive); for `COc1ccc(NC(=O)C(Cc2ccccc2)n2cccc2)cc1OC` (stereo not drawn) it is 82% (inactive).
Consider `Cc1ccc(C)c(Oc2nc3c(c(=O)n(C)c(=O)n3C)n2Cc2ccccc2)c1`, for which the survival is 73% (inactive).
On to `Cc1cccc(NC(=O)CCn2cnnn2)c1C`, for which the survival is 71% (inactive).
Consider `Cc1cc(C)n(-c2nc3ccccc3nc2Nc2ccc(Cl)c(Cl)c2)n1`, for which the survival was 1% (active).
For `O=C(c1cccc(F)c1)N1CCC(c2c[nH]c3ccccc23)(c2c[nH]c3ccccc23)CC1`, the survival was 63% (inactive).
`CCOC(=O)c1ccc(N2C(=O)c3n[nH]c(-c4ccco4)c3C2c2ccc(O)cc2)cc1` (stereo not drawn): the survival was 67% (inactive).
On to `O=S(=O)(c1ccc(Cl)cc1)c1nc(-c2cccs2)oc1N1CCCCC1`, for which the survival is 45% (inactive).
With `CCn1cc2nc(SCc3cccc(OC)c3)n(Cc3ccc(Cl)cc3)c(=O)c2n1`, the survival is 10% (active).
Consider `Cc1ccc(NC(=O)c2oc3ccccc3c2NC(=O)C2CCCCC2)cc1`, for which the survival is 4% (active).
Consider `COc1ccc(-c2c[n+](=O)c3c(n2[O-])CCC3)cc1`, for which the survival is 103% (inactive).
`CCOc1ccc(NC(=O)/C(C#N)=C\c2cc(C)n(C)c2C)cc1`: the survival was 103% (inactive).
For `COC(=O)COc1ccc(Oc2nc(NC(C)(C)C)nc(N(C)C)n2)nn1`, the survival was 85% (inactive).
In the case of `O=C(Nc1cccc(C(F)(F)F)c1)c1ccc2snnc2c1`, the survival is 118% (inactive).
As to `CCc1ccc(-n2cnc3cc(C(=O)NCc4ccc(C)cc4)ccc32)cc1`, the survival is 65% (inactive).
In the case of `Cc1nc2c(C(=O)NCCc3ccc(Cl)cc3)c[nH]n2c(=O)c1Cc1ccc(Cl)cc1`, the survival is -14% (active).
The figure for `CCCN1C(C(=O)c2ccccc2)=C(OC(=O)COc2ccc(C)cc2)c2ccccc2S1(=O)=O` is 25% (inactive).
On to `O=C1C2=C(Nc3ncnn3C2c2ccccc2)c2ccccc21` (stereo not drawn), for which the survival is 114% (inactive).
`COc1cc(NC(=O)c2cc3c(s2)-c2ccccc2OC3)cc(OC)c1OC`: the survival was 53% (inactive).
In the case of `COc1ccc(-c2cc(C(=O)Nc3cccnc3Cl)no2)cc1OC`, the survival was 140% (inactive).
For the compound `CCCCOc1ccc(CNC(=O)c2cnc3sc(N4CCC(C)CC4)nn3c2=O)cc1`, the survival is 127% (inactive).
As for `COc1ccc(Cc2nc3ccc(C(=O)NCCc4ccc(OC)c(OC)c4)cc3o2)cc1`, the survival was 68% (inactive).
Regarding `COc1ccc(N2CCN(CC(=O)c3ccc(OC)c(OC)c3)CC2)cc1`, the survival was 106% (inactive).
On to `Cc1ccc(C)c(Cn2c(=O)n(CCCCC(=O)NCc3ccc4c(c3)OCO4)c(=O)c3ccccc32)c1`, for which the survival was 110% (inactive).
In the case of `Cc1ccc(Cl)cc1N1CCN(C(=O)C2CCCN(Cc3nc(-c4cccc(Cl)c4)oc3C)C2)CC1` (stereo not drawn), the survival is 84% (inactive).
As to `CCn1c(NCc2ccc(OC)c(OC)c2)nc2ccccc21`, the survival was 127% (inactive).
As for `CCc1ccc2oc(C(=O)NCCc3ccc(OC)c(OC)c3)cc(=O)c2c1`, the survival was 83% (inactive).
In the case of `CCOC(=O)Cn1c(=O)n(-c2ccccc2OC)c2nc(-c3ccc(C(C)C)cc3)nc(C(N)=O)c21`, the survival is 82% (inactive).
Take `COc1ccc(/C=C(/C#N)c2nc(-c3ccc(-c4ccccc4)cc3)cs2)cc1`: the survival was 66% (inactive).

(Values after PubChem BioAssay AID463173 (ICCB-Longwood Screening Facility, Harvard Medical School, 2010).)
